Experimental data reported in publication PMC4336329 (PLoS ONE, 2015).
The campaign covered roughly 310,000 compounds. About 14,000 (4.5%) showed an effect of 50% or more. The effect is printed as a negative number. The entries come from a sample that favours strong results as a whole.

Target: human ether-à-go-go-related gene (hERG) potassium channel (human, UniProt Q12809)
Assay: primary screen, population patch clamp on CHO cells stably expressing hERG; higher = less effect of the substance
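Also: peak tail current of the secondary pulse compared with the same well before compound.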

Sequence of human ether-à-go-go-related gene (hERG) potassium channel (Q12809 whole entry, looked up): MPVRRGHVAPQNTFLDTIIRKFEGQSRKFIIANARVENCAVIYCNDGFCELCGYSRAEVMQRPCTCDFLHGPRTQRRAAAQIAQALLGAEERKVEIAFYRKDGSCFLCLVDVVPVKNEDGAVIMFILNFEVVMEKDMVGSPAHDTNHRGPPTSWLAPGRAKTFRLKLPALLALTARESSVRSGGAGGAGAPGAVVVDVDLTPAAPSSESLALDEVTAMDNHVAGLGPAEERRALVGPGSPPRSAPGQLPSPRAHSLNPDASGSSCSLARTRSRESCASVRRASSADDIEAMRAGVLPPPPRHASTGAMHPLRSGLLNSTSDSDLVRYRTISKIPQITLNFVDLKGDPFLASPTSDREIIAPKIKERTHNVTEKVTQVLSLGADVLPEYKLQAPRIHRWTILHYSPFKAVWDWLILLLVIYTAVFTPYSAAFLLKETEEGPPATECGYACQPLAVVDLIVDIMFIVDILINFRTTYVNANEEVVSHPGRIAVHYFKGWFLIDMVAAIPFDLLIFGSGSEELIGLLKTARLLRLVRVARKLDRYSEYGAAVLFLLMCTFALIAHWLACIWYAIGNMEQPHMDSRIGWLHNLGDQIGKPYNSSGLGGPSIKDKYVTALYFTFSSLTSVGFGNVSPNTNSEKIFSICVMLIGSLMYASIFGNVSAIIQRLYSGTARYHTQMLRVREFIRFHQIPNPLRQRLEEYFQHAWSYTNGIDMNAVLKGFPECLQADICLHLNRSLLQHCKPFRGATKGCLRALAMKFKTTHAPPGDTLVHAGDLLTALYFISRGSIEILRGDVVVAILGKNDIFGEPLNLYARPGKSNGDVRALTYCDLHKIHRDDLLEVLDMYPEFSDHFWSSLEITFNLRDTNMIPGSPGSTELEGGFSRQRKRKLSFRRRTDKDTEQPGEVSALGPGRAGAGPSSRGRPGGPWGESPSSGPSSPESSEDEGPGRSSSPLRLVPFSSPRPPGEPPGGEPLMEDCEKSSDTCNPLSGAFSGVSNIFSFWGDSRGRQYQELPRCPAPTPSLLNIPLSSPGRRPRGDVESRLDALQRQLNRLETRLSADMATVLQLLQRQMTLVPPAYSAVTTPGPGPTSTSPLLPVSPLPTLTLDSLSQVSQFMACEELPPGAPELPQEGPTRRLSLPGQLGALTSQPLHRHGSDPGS

SMILES | hERG current change (%, negative = inhibition) at 10uM
O=C(NC1CC1)C1CCN(Cc2cnn(-c3ccccc3)c2-n2cccc2)CC1 | -23.5%
Cc1cccc(CN2CCN(CC(C)C)C(CCO)C2)n1 (stereo not drawn) | 17.7%
Cc1ccc(CSCCNC(=O)c2ccc(Cl)c(S(=O)(=O)N3CCOCC3)c2)cc1 | -40.5%
COc1cccc(CNn2c(-c3cccc(C)c3)nc3ccccc3c2=O)c1 | -9.77%
CCc1nc(CN2CCN(c3ccc(C(F)(F)F)cn3)CC2)c(C)[nH]1 | -55.6%
COc1ccc(N2CCN(CCCNC(=O)Cn3c(=O)c4cccn4c4cccnc43)CC2)cc1 | -57.2%
O=C(CCc1cn2ccccc2n1)NC1CCCc2c1cnn2-c1ccccc1F (stereo not drawn) | 0.178%
O=C(N/N=C/c1cccc([N+](=O)[O-])c1)C1CC(=O)N(c2ccc(Cl)cc2)C1 (stereo not drawn) | -82.1%
COc1ccc(-n2c(SCC(=O)Nc3nccs3)nc3c(c2=O)SC(C)C3)cc1 (stereo not drawn) | -13.5%
CCOC(=O)C1(Cc2ccc(Cl)cc2)CCN(Cc2cn(CC)nc2C)CC1 | -67.7%
O=C1CSC(c2cn(-c3ccccc3)nc2-c2cccs2)N1Cc1ccccc1 (stereo not drawn) | -1.38%
CCC(CO)NC(=O)c1cccc(S(=O)(=O)N2c3ccccc3CC2C)c1 (stereo not drawn) | 2.65%
CCN(CC(=O)Nc1cc(Cl)ccc1C)C(=O)CN1C(=O)NC2(CCCC2)C1=O | 8.3%
N#Cc1ccc(OCCN2C(=O)NC3(CCSC3)C2=O)cc1 (stereo not drawn) | -57.2%
CCOC(=O)C1=C(c2ccccc2)N=C2SCC(=O)N2C1c1ccc(OCC)c(OCC)c1 (stereo not drawn) | 6.45%
O=C(Nc1ccccc1N1CCN(C(=O)c2ccccc2)CC1)c1ccc(Br)o1 | -63.5%
Cc1cc2cccc(C)c2nc1SCC(=O)NNC(=O)c1ccco1 | 3.66%
CS(=O)(=O)N(CC(=O)N1CCCCC1)c1cccc(F)c1 | 13%
CC(O)[C@H]1CNC(=O)C(=O)N1CCc1cccc(F)c1 (stereo partly drawn) | 21%
O=S(=O)(NCc1ccco1)c1cccc(S(=O)(=O)N2CCCCC2)c1 | -32.2%
O=C(NCCCN1CCOCC1)c1ccc(-n2nc(C(F)(F)F)cc2-c2cccs2)cc1 | -80.4%
CCOC(=O)C1=C(c2ccccc2)NC(SCC(=O)NC2CCCCC2)=C(C#N)C1c1ccco1 (stereo not drawn) | -1.35%
CCCCN(CC)S(=O)(=O)c1ccc2c(c1)CCCN2C(C)=O | -43.3%
Cc1cccc(NC(=O)CCN2C(=O)C3C4C=CC(C4)C3C2=O)c1 (stereo not drawn) | 13.6%
COc1ccc(CC(=O)N2CCc3cc(OC)c(OC)cc3C2)cc1 | -6.59%
FC(F)(F)c1ccc2nnc(-c3c(Cl)cccc3Cl)n2c1 | -4.48%
COC(=O)C1=NN(c2ccc(C)cc2)C2(S1)SC(C(C)=O)=C(C)N2c1ccccc1 (stereo not drawn) | -10%
